Sampled rows, rich in hits. Any-hit rate of the full collection: about 3.4%.
PAFAH1B2 inh: PAFAH1B2 (human) inhibition. P68402. recombinant PAFAH1B2, FP-rhodamine activity probe, fluorescence polarization. inhibition, % at 3.39 µM. actives 1.2% (n = 340,000). AID 492953;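 active means inhibition above the mean of all tested compounds plus 3 SD, cut at about 24% in these data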
Target sequence (P68402 whole entry, looked up): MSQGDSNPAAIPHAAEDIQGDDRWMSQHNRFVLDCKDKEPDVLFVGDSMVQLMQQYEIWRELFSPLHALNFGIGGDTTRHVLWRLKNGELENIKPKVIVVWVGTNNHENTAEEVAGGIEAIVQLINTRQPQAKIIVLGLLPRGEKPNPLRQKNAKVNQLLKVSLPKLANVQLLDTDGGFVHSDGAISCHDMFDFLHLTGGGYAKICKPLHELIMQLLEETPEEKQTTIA
PP5 inh: inhibitors of human protein phosphatase 5 (PP5); inhibition, % at 6.7 µM; AID 1987; actives 0.18% (n = 320,000); purified PP5c, OMFP substrate fluorescence;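 active means inhibition above the campaign's mean inhibition across all tested compounds plus 3 SD, cut at about 9.5% in these data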
PAFAH2 FP inh: PAFAH2 (human) inhibition | Q99487 | recombinant PAFAH2, FP-rhodamine activity probe, fluorescence polarization | inhibition, % at 3.39 µM | actives 0.99% (n = 340,000);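 active means inhibition above the mean over all tested compounds plus 3 SD, cut at about 30% in these data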;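 further: inhibitors block probe labeling of enzyme so polarization drops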
PP1 counter: blocks human PP1-alpha phosphatase, a PP5 counter-screen | P62136 | purified PP1alpha, OMFP fluorescence | inhibition, % at 6.7 µM | actives 0.9% (n = 320,000) | AID 2235;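 active means inhibition above the mean inhibition of all tested compounds plus 3 SD, computed separately for each screening campaign, cut at about 15% in these data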
pPAFAH FP inh: pPAFAH (human) enzyme inhibition; recombinant pPAFAH, FP-rhodamine probe fluorescence polarization; inhibition, % at 3.39 µM; actives 1.5% (n = 330,000);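 active means inhibition above the mean inhibition across the screen plus 3 SD, cut at about 25% in these data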;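 further: inhibitors block binding of the rhodamine activity-based probe so polarization drops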
PAFAH1B3 inh: PAFAH1B3 (human) inhibition; Q15102; recombinant PAFAH1B3, FP-rhodamine probe, fluorescence polarization; inhibition, % at 3.39 µM; actives 0.28% (n = 340,000);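 active means inhibition above the screen-wide average of all tested compounds plus 3 SD, cut at about 25% in these data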
Target sequence (Q15102 whole entry, looked up): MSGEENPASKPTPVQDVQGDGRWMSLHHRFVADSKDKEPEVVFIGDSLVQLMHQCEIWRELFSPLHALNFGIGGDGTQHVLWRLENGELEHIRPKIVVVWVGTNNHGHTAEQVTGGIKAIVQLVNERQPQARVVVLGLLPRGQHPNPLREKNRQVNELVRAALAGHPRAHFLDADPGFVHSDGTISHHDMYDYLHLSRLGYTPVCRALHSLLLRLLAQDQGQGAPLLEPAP
PP1 confirm: human PP1 phosphatase inhibition, confirmation | shares compounds with PP1 counter | purified PP1alpha, OMFP substrate fluorescence | inhibition, % at 6.7 µM | actives 52% (n = 1,900) | AID 2358;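 active means mean PP1 inhibition above a set limit taken from the earlier primary screen, cut at about 15% in these data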
PP5 inh counter: counter-screen for PP1 inhibitors: human PP5 phosphatase inhibition | shares compounds with PP1 counter | purified PP5c, OMFP fluorescence | inhibition, % at 6.7 µM | actives 4% (n = 1,900) | AID 2360;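 active means mean PP5 inhibition over triplicate wells above about 9.5% taken from the earlier PP1 screen, limit read from the data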
pPAFAH confirm: pPAFAH (human) inhibition, confirmed; shares compounds with pPAFAH FP inh; recombinant pPAFAH, FP-Rh probe fluorescence polarization; inhibition, % at 3.39 µM; actives 72% (n = 2,300); AID 463230;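 active means mean inhibition of the triplicate above the hit cutoff set for the earlier primary screen, cut at about 25% in these data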
PAFAH2 FP conf: confirmation of human PAFAH2 inhibitors; shares compounds with PAFAH2 FP inh; recombinant PAFAH2, FP-rhodamine activity probe, fluorescence polarization; inhibition, % at 3.39 µM; actives 65% (n = 2,300); AID 493030;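 active means mean inhibition over three repeats above a set limit taken from the earlier primary screen, cut at about 30% in these data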;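 further: inhibitor blocks binding of rhodamine activity probe so polarization falls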
PAFAH1B3 confirm: PAFAH1B3 (human) inhibition, confirmed; recombinant PAFAH1B3, FP-Rh activity-based probe, fluorescence polarization; inhibition, % at 3.39 µM; shares compounds with PAFAH1B3 inh; actives 30% (n = 390);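 active means average inhibition over triplicate runs above the hit cutoff set in the earlier primary screen, cut at about 25% in these data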
Numbers stand for hits.

How did CCN(CC)c1ccc(/C=N/NC(=O)Cc2nnc(NC(=O)Nc3ccccc3)s2)cc1 do in these assays?
PAFAH1B2 inh: inactive; PP5 inh: inactive; PAFAH2 FP inh: inactive; PP1 counter: 20; pPAFAH FP inh: inactive; PAFAH1B3 inh: 35; PP1 confirm: 25; PP5 inh counter: inactive; PAFAH1B3 confirm: 26

What do the screens show for `CC1(C)C=C2C(=NN(c3ccccc3)C(N)=C2C#N)CO1`?
PAFAH1B2 inh: inactive; PP5 inh: inactive; PAFAH2 FP inh: inactive; PP1 counter: 33; pPAFAH FP inh: inactive; PAFAH1B3 inh: 44; PP1 confirm: inactive; PP5 inh counter: 59; PAFAH1B3 confirm: 51

What do the screens show for `CCCC[n+]1c2ccccc2cc2ccccc21`?
PAFAH1B2 inh: inactive; PP5 inh: inactive; PAFAH2 FP inh: inactive; PP1 counter: 22; pPAFAH FP inh: inactive; PAFAH1B3 inh: 27; PP1 confirm: 19; PP5 inh counter: inactive; PAFAH1B3 confirm: 35

Results for COc1cc2c(cc1OC)-c1cc(NCc3ccccn3)nc(=O)n1CC2 ?
PAFAH1B2 inh: inactive; PP5 inh: inactive; PAFAH2 FP inh: 31; PP1 counter: 20; pPAFAH FP inh: inactive; PAFAH1B3 inh: inactive; PP1 confirm: 21; PP5 inh counter: inactive; PAFAH2 FP conf: inactive

How did CC(C)N1CCN(S(=O)(=O)c2ccc3ccccc3c2)CC1 do in these assays?
PAFAH1B2 inh: inactive; PP5 inh: inactive; PAFAH2 FP inh: inactive; PP1 counter: inactive; pPAFAH FP inh: inactive; PAFAH1B3 inh: inactive

What do the screens show for `O=c1cc(-c2ccco2)nc(SCc2cccc(Cl)c2)[nH]1`?
PAFAH1B2 inh: inactive; PP5 inh: inactive; PAFAH2 FP inh: 32; PP1 counter: 18; pPAFAH FP inh: inactive; PAFAH1B3 inh: inactive; PP1 confirm: inactive; PP5 inh counter: inactive; PAFAH2 FP conf: inactive

What do the screens show for `CCCCC(=O)Nc1ccnc(-c2cccnc2)n1`?
PAFAH1B2 inh: inactive; PP5 inh: inactive; PAFAH2 FP inh: inactive; PP1 counter: inactive; pPAFAH FP inh: inactive; PAFAH1B3 inh: inactive

Results for COc1ccccc1NC(=S)NCc1ccc(S(N)(=O)=O)cc1 ?
PAFAH1B2 inh: inactive; PP5 inh: inactive; PAFAH2 FP inh: inactive; PP1 counter: inactive; pPAFAH FP inh: inactive; PAFAH1B3 inh: inactive

How did COc1ccc(C(=O)OCCCN(C)C)cc1OC do in these assays?
PAFAH1B2 inh: inactive; PP5 inh: inactive; PAFAH2 FP inh: inactive; PP1 counter: inactive; pPAFAH FP inh: inactive; PAFAH1B3 inh: inactive

What do the screens show for `COc1ccc(C2CC(c3ccccc3)=NN2C(=O)COC(=O)c2cc(S(=O)(=O)N3CCOCC3)ccc2Cl)cc1` (stereo not drawn)?
PAFAH1B2 inh: inactive; PP5 inh: inactive; PAFAH2 FP inh: 31; PP1 counter: 20; pPAFAH FP inh: inactive; PAFAH1B3 inh: inactive; PP1 confirm: inactive; PP5 inh counter: inactive; PAFAH2 FP conf: inactive

What do the screens show for `Cc1ccc(C(C)C)c(OCc2ccc(C(=O)N/N=C/c3cccc(O)c3O)cc2)c1`?
PAFAH1B2 inh: inactive; PP5 inh: inactive; PAFAH2 FP inh: inactive; PP1 counter: 23; pPAFAH FP inh: 54; PAFAH1B3 inh: 33; PP1 confirm: 18; PP5 inh counter: inactive; pPAFAH confirm: 52; PAFAH1B3 confirm: inactive

What do the screens show for `CC1(C)CC(=O)C=C(NCCN2CCN(C(=S)Nc3ccc(F)cc3)CC2)C1`?
PAFAH1B2 inh: inactive; PP5 inh: inactive; PAFAH2 FP inh: inactive; PP1 counter: inactive; pPAFAH FP inh: inactive; PAFAH1B3 inh: inactive

How did CCC(=O)Nc1ccc(-c2ccc(NC(=O)CC)c(OC)c2)cc1OC do in these assays?
PAFAH1B2 inh: inactive; PP5 inh: inactive; PAFAH2 FP inh: inactive; PP1 counter: inactive; pPAFAH FP inh: inactive; PAFAH1B3 inh: inactive

High-throughput results deposited in PubChem by The Scripps Research Institute Molecular Screening Center.
